# Test results as given in PubChem BioAssay AID602282 (Johns Hopkins Ion Channel Center, 2012).
# The campaign covered roughly 1,100 compounds. About 1,000 (91%) were called active.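 The calls were made as follows: active = inhibition above 3 SD of the buffer control wells (cut at about 41% in these data); inactive = the rest.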 The set was probably picked from earlier hits. The list is a sample of the results.
# Test: inhibition of M3R-evoked calcium signal on retest – cell-based, HEK293 M3R/RGS4 inducible, calcium flux, duplicate, RGS4 activator project, confirmation (AID 602282);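 also: signal is the integrated peak-minus-minimum Fluo4 fluorescence over baseline ratio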
# Conditions: carbachol calcium flux Fluo4, at 10 µM, stronger effect = higher value
row,Structure (SMILES),inhibition
1,CC(C)Oc1cccc(C(=O)C2CCCN(C3CCOCC3)C2)c1 (configuration not stated),42.5% (active)
2,C=CC12CN(C)[C@@H]3C4CO[C@H](C[C@H]41)[C@]1(C(=O)Nc4ccccc41)[C@@H]32 (some centres not stated),84% (active)
